# Key:
# Conditions in all cases: concentration: 1 μM, replicates: in singlicate; n = 1
# DCAMKL2 = system: T1, DCAMKL2
# T1 construct: gene DCLK2
# DCAMKL3 = system: T2, DCAMKL3
# T2 construct: gene DCLK3
# DDR1 = system: DDR1
# DDR2 = system: DDR2
# DLK = system: T3, DLK
# T3 construct: gene MAP3K12
# DMPK2 = system: T4, DMPK2
# T4 construct: gene CDC42BPG
# DMPK = system: DMPK
# DRAK1 = system: T5, DRAK1
# T5 construct: gene STK17A
# DRAK2 = system: T6, DRAK2
# T6 construct: gene STK17B
# DYRK1A = system: DYRK1A
# 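Further: KINOMEscan kinase panel screen.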
SMILES,%Inh (DCAMKL2) [%],%Inh (DCAMKL3) [%],%Inh (DDR1) [%],%Inh (DDR2) [%],%Inh (DLK) [%],%Inh (DMPK2) [%],%Inh (DMPK) [%],%Inh (DRAK1) [%],%Inh (DRAK2) [%],%Inh (DYRK1A) [%]
CCn1cnc2c(NCc3ccccc3)ncnc21 [SKF-96418],0,0,0,38,0,1,0,0,0,0
O=C1NC(=O)C(c2ccccc2Cl)=C1Nc1cccc(Cl)c1 [SB-342409],10,14,9,0,0,75,1,1,0,61
CC(C)NCC(Cc1ccccc1)NC(=O)c1cc(Br)c(-c2ccnc3[nH]ccc23)s1.Cl.Cl (centres unmarked) [GSK1383281],0,54,0,13,24,50,32,0,4,17
Cl.Cl.NC(CNC(=O)c1cc(Br)c(-c2ccnc3[nH]ccc23)s1)c1ccccc1 (centres unmarked) [GSK1322949],18,0,0,29,43,59,72,93.8,4,84
Nc1ncc(-c2cn[nH]c2)c2scc(-c3ccc4c(c3)CCN4C(=O)Cc3ccccc3)c12 [GSK2593067],5,0,98.4,22,18,90.3,0,0,0,20
O=C(Nc1n[nH]c2nc(-c3ccccc3O)ccc12)C1CC1 [SB-711880],0,0,1,0,32,0,0,3,0,9
CN(C)CCNS(=O)(=O)c1ccc(-c2ccnc3[nH]ccc23)cc1 [GSK977620],16,15,7,0,26,30,74,71,28,69
COc1cc(Nc2ccnc3cc(-c4ccncc4)ccc23)cc(OC)c1OC.Cl [GW494610],0,0,57,81,47,46,0,0,0,12
CCNC(=O)/C=C/c1n[nH]c2cc(Sc3ccccc3C(=O)NC)ccc12,11,30,0,0,9,3,3,49,0,21
Cc1ccc(NC(=O)c2ccc(Cl)c(Cl)c2)cc1-c1ccc(C(=O)Nc2ccncc2)cc1 [GSK1398460],10,17,100,69,0,0,0,0,3,14
Fc1cc(Cl)ccc1Nc1ccnc2cc(-c3ccc(CN4CCSCC4)o3)ccc12 [GW560106],0,42,96.1,69,46,0,8,23,0,0
Cn1cc(-c2ccc3c(c2)CCN3C(=O)Cc2cc(F)cc(C(F)(F)F)c2)c2c(N)ncnc21 [GSK2635225],0,0,100,85,23,0,0,0,0,4
CN(c1ccc(F)c(NC(=O)c2cccc(OC(C)(C)C#N)c2Cl)c1)c1ccc2nc(NC(=O)C3CC3)sc2n1,0,0,100,97,2,14,0,0,0,0
Cc1ccc(C)c(NC(=O)Nc2ccc(C)c(-c3ccc(C(=O)Nc4ccncc4)cc3)c2)c1 [GSK1398473],0,13,99.8,72,0,1,4,0,0,36
CC(=O)Nc1cn2nc(Oc3cccc(NC(=O)c4cccc(C(F)(F)F)c4)c3)ccc2n1,24,9,98.3,100,0,1,0,0,11,0
Cl.Cl.NCC(NC(=O)c1cc(-c2cccnc2)c(-c2ccnc3[nH]ccc23)s1)c1ccccc1 (centres unmarked) [GSK1323434],9,0,11,55,34,51,79,19,0,48
CNc1nccc(-c2ccc3c(N)n[nH]c3c2)n1 [GSK2206003],1,72,0,29,34,0,0,99.2,83,98.8
CN(C)CCOc1ccc(-c2cc(-c3ccc(Cl)c(O)c3)c(-c3ccncc3)[nH]2)cc1.Cl.Cl [SB-684387],0,10,56,38,14,41,29,20,0,0
NCCC(NC(=O)c1cc(Br)c(-c2ccnc3[nH]ccc23)s1)c1ccccc1.O=C(O)C(F)(F)F.O=C(O)C(F)(F)F (centres unmarked) [GSK1307810],0,0,0,26,33,99.8,64,74,0,44
COC(=O)Nc1nc2ccc(Oc3ccc(NC(=O)Nc4cc(C(F)(F)F)ccc4F)cc3)cc2[nH]1.Cl [GW654607],0,36,100,94.2,13,9,0,0,1,13
COc1ccc(C2=C(Nc3cccc(O)c3)C(=O)NC2=O)cc1 [SB-390766],0,1,1,17,19,0,0,3,0,70
Cc1ccc(NC(=O)c2cccc(N3CCCCC3)c2)cc1-c1ccc(C(=O)NCC2CC2)cc1 [GSK1917008],19,0,100,64,8,100,3,0,9,27

SMILES,%Inh (DCAMKL2) [%],%Inh (DCAMKL3) [%],%Inh (DDR1) [%],%Inh (DDR2) [%],%Inh (DLK) [%],%Inh (DMPK2) [%],%Inh (DMPK) [%],%Inh (DRAK1) [%],%Inh (DRAK2) [%],%Inh (DYRK1A) [%]
c1ccc(Oc2ccc(Nc3ccnc4cc(-c5ccc(CN6CCCCC6)o5)ccc34)cc2)nc1 [GW567143],8,25,30,35,79,0,0,0,0,26
Cc1ccccc1CC(=O)N1CCc2cc(-c3cn(C)c4ncnc(N)c34)ccc21 [GSK2603346],0,0,56,13,4,74,0,0,0,17
CC(C)c1nc(-c2ccc(F)c(NS(=O)(=O)c3c(F)cccc3F)c2)c(-c2ccnc(Nc3ccc(N4CCOCC4)nc3)n2)s1 [GSK1804250],0,30,82,56,68,26,6,15,0,7
Cl.N#CCc1ccc(Nc2nccc(Nc3ccc(Oc4ccccc4)cc3)n2)cc1 [GW639905],0,1,32,5,35,0,0,22,0,19
N#CC1(c2cccc(C(=O)Nc3cccc(Oc4ccc5nc(NC(=O)C6CC6)sc5n4)c3)c2)CC1,0,0,98.6,99.2,0,6,5,2,7,0
Cc1cccc(Nc2nc(NCCN)ncc2C(N)=O)c1 [GSK1292139],0,0,0,20,62,60,14,58,68,2
COc1ccc(NC(=O)c2ccoc2)cc1-c1ccc(C(=O)NCC2CC2)cc1 [GW810437],17,12,0,50,0,0,1,6,7,0
CS(=O)(=O)c1cccc(CNc2nc(Nc3ccc4c(c3)CCC(=O)N4)ncc2C(F)(F)F)c1,0,99.4,0,2,13,0,0,95.6,98.3,85
Cc1ccc(-c2ccc3occ(-c4ccc(S(C)=O)cc4)c3c2)nn1 (centres unmarked),0,21,0,16,0,0,8,10,22,0
COC(=O)Nc1nc2ccc(Oc3ccc(CC(=O)Nc4cc(C(F)(F)F)ccc4F)cc3)cc2[nH]1 [GW680903],0,0,100,97.4,30,0,0,54,0,13
CN(c1ccc2c(c1)nc(NCc1ccccc1)n2C)c1ccnc(Nc2ccc(CS(C)(=O)=O)cc2)n1.Cl [GW811603],0,99.4,99.5,100,14,0,9,0,0,5
Cc1ccc(Nc2ccnc(Nc3ccc(C)c(F)c3)n2)cc1O.Cl [GW582868],0,0,10,12,40,0,0,0,0,20
Cn1cc(-c2cnc(N)c3c(-c4ccc5c(c4)CCN5C(=O)Cc4ccccc4)csc23)cn1 [GSK2593074],0,5,97.7,24,0,81,0,0,9,0
COc1cc(Nc2nccc(N3CCC(NC(=O)Nc4ccc5c(c4)OCO5)C3)n2)cc(OC)c1OC (centres unmarked) [GSK1379766],7,0,0,6,53,10,0,0,4,12
O=C(Nc1n[nH]c2nc(-c3ccccc3)ccc12)C1CC1 [SB-708999],6,0,3,32,0,50,0,0,0,15
COc1cccc2c(-c3ccncc3)c(-c3ccc(F)cc3)nn12 [GW468513],0,0,96.2,90,46,98.9,0,0,0,15
O=C(Nc1n[nH]c2nc(-c3cccc(O)c3)ccc12)C1CC1 [SB-711805],0,49,0,20,0,0,0,24,12,76
CC(C)c1nc(-c2cccc(NS(=O)(=O)c3c(F)cccc3F)c2)c(-c2ccnc(Nc3ccc(N4CCOCC4)nc3)n2)s1.Cl [GSK1723980],13,10,94.9,42,74,11,0,0,0,39
CN(c1ccc(NC(=O)Nc2cccc(Cl)c2)cc1)c1ccnc(N)n1.Cl [GW830707],0,4,97.7,99.3,0,0,4,0,17,0
COc1cccc(C2=C(Nc3cccc(O)c3)C(=O)NC2=O)c1 [SB-390771],0,31,0,17,26,0,0,0,0,57
CN1CCN(Cc2ccc(NC(=O)Nc3ccc(N(C)c4ccnc(Nc5ccc(CS(C)(=O)=O)cc5)n4)cc3)cc2)CC1.Cl [GW827654],18,30,99.4,100,64,57,0,10,21,0
Nc1cccc(-c2ccc3c(N)n[nH]c3c2)c1 [GSK2193613],0,0,0,0,43,0,33,95.1,0,24

SMILES,%Inh (DCAMKL2) [%],%Inh (DCAMKL3) [%],%Inh (DDR1) [%],%Inh (DDR2) [%],%Inh (DLK) [%],%Inh (DMPK2) [%],%Inh (DMPK) [%],%Inh (DRAK1) [%],%Inh (DRAK2) [%],%Inh (DYRK1A) [%]
Cc1ccc(NC(=O)c2ccnc(N3CCCCC3)c2)cc1-c1ccc(C(=O)NCC2CC2)cc1 [GW775610],0,4,99,93.6,5,0,0,0,0,40
O=C(O)C(F)(F)F.O=c1[nH]ccc2nc(N[C@@H]3CCNC3)nc(Nc3ccc4c(c3)S(=O)(=O)CC4)c12 [GSK2181306],84,98.4,0,5,72,45,97.5,99.5,92.1,35
CCNc1nccc(-c2c(-c3ccc(F)cc3)ncn2C2CCN(C)CC2)n1,0,5,70,4,0,8,0,16,0,0
Cc1cc(-c2c(-c3ccc(F)cc3)ncn2CCCN2CCOCC2)nc(N)n1 [SB-222517],2,0,0,21,0,0,16,13,15,0
Cc1nn2c(=O)cc(N3CCO[C@H](C)C3)nc2n1Cc1cccc(Cl)c1Cl [GSK2373693],6,34,18,0,0,0,1,0,11,48
Nc1ncc(-c2ccc3nccc(-c4ccncc4)c3c2)cc1S(=O)(=O)N1CCCCC1 [GSK1693850],0,0,2,12,42,15,0,0,5,8
COc1ccc(C)c(Nc2ccnc(Nc3ccc(-c4cnc[nH]4)cc3)n2)c1.Cl [GW784041],3,27,52,70,10,5,0,0,0,0
CC(C)(C)c1ccc(C(=O)Nc2cn3cc(-n4ccnc4)ccc3n2)cc1,0,0,0,2,0,4,0,20,35,91.4
Fc1cc(Cl)ccc1Nc1ccnc2cc(-c3ccc(CN4CCOCC4)o3)ccc12 [GW560109],0,0,97.9,60,28,0,16,0,0,11
Cc1ccc(O)cc1Nc1ccnc2cc(-c3ccc(CN4CCCCC4)o3)ccc12 [GW557777],10,0,98.1,94.5,0,7,0,10,0,0
COc1cc(Nc2nccc(N3CCC(NS(=O)(=O)c4ccc(NC(C)=O)cc4)CC3)n2)cc(OC)c1OC [GSK1379825],1,0,0,14,76,83,0,0,0,25
COc1cccc(CC(=O)N2CCc3cc(-c4cn(C)c5ncnc(N)c45)ccc32)c1 [GSK2608899],0,14,97,27,36,53,25,4,0,6
Cc1cc(-c2ccnc(Nc3cccc(C#N)c3)n2)cc(C)c1O [GSK1440913],10,61,0,23,46,22,0,96.8,45,46
CCn1c(-c2nonc2N)nc2c(-c3ccccc3)ncc(OCCCN)c21.O=C(O)C(F)(F)F.O=C(O)C(F)(F)F [GSK260205],9,70,26,31,0,100,0,5,2,23
Cn1cc(-c2ccc3c(c2)CCN3C(=O)Cc2cc(F)cc(F)c2F)c2c(N)ncnc21 [GSK2634140],0,0,72,27,31,56,0,0,0,16
COC(=O)Nc1nc2cc(Oc3ccc(NC(=O)Nc4cccc(SC)c4)cc3)ccc2[nH]1.Cl [GW697999],6,29,100,98.7,32,0,0,8,0,12
Cl.O=C(Nc1ccc(Oc2ccc3[nH]c(NC(=O)c4ccco4)nc3c2)cc1)Nc1cc(C(F)(F)F)ccc1F [GW683134],7,0,100,95.7,22,0,0,0,0,13
O=C(O)C(F)(F)F.O=c1[nH]ccc2nc(N[C@@H]3CCNC3)nc(Nc3cc(Cl)cc(Cl)c3)c12 [GSK2188764],52,82,0,18,43,41,98.3,99.7,79,3
CN(C)c1ncnc2nc[nH]c12 [SKF-31736],0,0,0,35,12,0,2,0,0,0
COc1cccc(-c2nc(-c3ccccc3)[nH]c2-c2ccncc2)c1 [SB-610250],22,14,78,49,16,68,0,0,0,22
N#Cc1cnc2cc(-c3cnc(CNCCN4CCOCC4)s3)ccc2c1Nc1ccc(Oc2ccccc2)cc1 [GW664114],0,0,21,11,91.2,0,0,2,0,38
